Test results as given in PubChem BioAssay AID2314 (National Center for Advancing Translational Sciences (NCATS), 2010).
Hit rate of the full screen: of about 300,000 compounds, about 37,000 (12%) were called active. No stated cut-off is given here; in the data, active means max response mostly above about 13% (no sharp cut-off); inactive means mostly below about 14%. Only a selection was taken, and actives are over-represented in it overall.

experiment: Cycloheximide Counterscreen for Small Molecule Inhibitors of Shiga Toxin; settings: cell reporter, cycloheximide protein synthesis inhibition counterscreen; hits give high values; further: read at 38.3 µM for the half of the compounds with a filed dose; 0% is about no effect

Compound | max response
CCCCCC(O)(CCN1CCCCC1)c1ccccc1 (centres undefined) | -2.5% (inactive)
CCC(C)Cn1c(O)cc2nn(-c3nc4ccccc4s3)c(=O)c-2c1C (centres undefined) | 3.42% (inactive)
COCCCNC(=O)CN1C(=O)CSc2ccc(S(=O)(=O)N3CCOCC3)cc21 | -0.345% (inactive)
CCC(=O)Nc1ccc(C(=O)Nc2cc(C)on2)cc1 | 17.5% (active)
O=C(NC(=S)Nc1ccc2oc(=O)ccc2c1)c1ccc(-c2cccc(Cl)c2Cl)o1 | 6.87% (inactive)
CC1(C)C(C=C(Cl)Cl)C1C(=O)NC(O)C(=O)c1ccccc1 (centres undefined) | -3.63% (inactive)
CSc1ccc(NC(=O)/C=C/C(=O)O)cc1 | 6.1% (inactive)
Cn1c(=O)[nH]c(=O)c2c1nc(CN1CCN(c3ccccc3F)CC1)n2CCc1ccccc1 | 2.36% (inactive)
C/C=C(/C)C(=O)O[C@@H]1c2cc3c(c4c2[C@@]2(CO4)C(=O)C(OC)=C(OC)C=C2C[C@@H](C)[C@H]1C)OCO3 | -1.03% (inactive)
Cc1ccc(C)c(N2CCN(C(=O)CCc3nc4ccccc4[nH]3)CC2)c1 | -4.18% (inactive)
CCCCNC(=S)N/N=C1\CCCCc2ccccc21 | -5.15% (inactive)
Cn1c(CO)cnc1SCc1ccccc1 | 21.1% (active)
Cc1cc(C)n2nc(CNS(=O)(=O)c3c(F)c(F)c(F)c(F)c3F)nc2n1 | 1.02% (inactive)
CN(C)CCCN(C(=O)COc1ccccc1)c1nc2c(Cl)cccc2s1 | -4.5% (inactive)
COc1ccccc1C(=O)NC(=S)Nc1ccccc1N1CCCCC1 | 18.9% (active)
O=C1CCNCCN1[C@H](CO)Cc1ccccc1 | -1.44% (inactive)
Cc1ccc(C(=O)Nc2ccc3c(c2)OCO3)cc1S(=O)(=O)N1CCCCC1 | 19.6% (active)
N/C(Cc1ccc([N+](=O)[O-])cc1)=N\OC(=O)COc1ccc2ccccc2c1 | -3.82% (inactive)
CCOC(=O)CSc1ccccn1 | -1.11% (inactive)
Cc1ccc2c(c1)N(CC(=O)NCCc1ccc(Cl)cc1)C(=O)c1cccnc1O2 | -1.47% (inactive)
c1ccc2c(CSCc3nc4ccccc4[nH]3)cccc2c1 | 13.2% (active)
O=C(N/N=C/c1cccc([N+](=O)[O-])c1)c1ccncc1 | 11% (active)
c1ccc(-n2nc3ccccc3n2)cc1 | 10.4% (inactive)
Cn1c(Cn2nnc3ccccc32)nnc1SCC(=O)c1ccccc1F | 1.74% (inactive)

Compound | max response
O=C(O)CSc1nnc(-c2ccc3c(c2)OCO3)n1-c1ccccc1 | 12.9% (inactive)
O=C(Nc1cccnc1Cl)c1cc(-c2cccc(Cl)c2)on1 | -5.45% (inactive)
CCN1CCC(=NNC(=O)c2ccc(C)c([N+](=O)[O-])c2)CC1 | -3.08% (inactive)
CCn1c(SCC(=O)NC2CC2)nnc1-c1ccccn1 | 7.07% (inactive)
Cc1noc(NS(=O)(=O)c2ccc(NC(=O)c3oc4ccc(F)cc4c3C)cc2)c1C | -2.38% (inactive)
O=C1c2cccc3cccc(c23)C(=O)N1c1cccc(O)c1 | -2.33% (inactive)
Cc1cccc(C)c1NC(=O)CN1C(=O)C(C)Oc2ccccc21 (centres undefined) | 1.84% (inactive)
CCCC(=O)Nc1cccc(-c2cn3ccsc3n2)c1 | 27.2% (active)
CC(=O)n1cc([C@@H]2C=C(C(=O)N3CCN(Cc4ccc5c(c4)OCO5)CC3)O[C@H](OCc3ccc(CO)cc3)C2)c2ccccc21 | 0.854% (inactive)
O=C(COc1ccc(Cl)cc1)Nc1ccc2oc(=O)ccc2c1 | -3.63% (inactive)
COC(=O)c1scc(C)c1NC(=O)CSc1ccc(Cl)cc1 | -0.926% (inactive)
CCCCNC(=O)C1CCC(=O)N1CCc1ccccc1 (centres undefined) | -3.51% (inactive)
COCc1cc(C)n(CC(=O)NCC2CCCO2)c(=O)c1C#N (centres undefined) | -6.37% (inactive)
CCn1c(=O)c(C(=O)NCc2ccc3c(c2)OCO3)c(O)c2ccccc21 | -2.8% (inactive)
O=C(NCCc1ccccc1)c1ccc2c(c1)N(Cc1ccccc1)CCS2 | 38.6% (active)
COc1ccc(/C=C/C(=O)NC(=S)N2CCCC(C(N)=O)C2)cc1 (centres undefined) | 12.7% (inactive)
CCCCOc1ccc(C(=O)NCc2ccco2)cc1 | 27.4% (active)
COc1ccc(-n2c(SC)nc(O)cc2=O)cc1 | -4.06% (inactive)
COc1ccc(C2=NN(C(C)=O)C(c3ccccc3)C2)cc1 (centres undefined) | 20.9% (active)
COc1cc(/C=C/C(=O)OCC(=O)N2CCOCC2)ccc1OCC#N | -1.28% (inactive)
CNc1ccc(SC#N)cc1 | -2% (inactive)
COc1ccc(NC(=O)C2CCCN(S(=O)(=O)c3cccc4cccnc34)C2)cc1 (centres undefined) | -0.912% (inactive)
CCCc1cc(=O)oc2c(C)c(OCC(=O)Nc3ccccn3)ccc12 | 32.5% (active)
Cc1nc2ccc(NC(=S)N3CCC(C)CC3)cc2nc1C | 29.7% (active)

Compound | max response
O=C(CCn1nnnc1CN1CCOCC1)N1CCC(c2ccccc2Cl)C1 (centres undefined) | -3.06% (inactive)
CN(C)CCCn1c(=O)n(Cc2ccccc2)c(=O)c2c3c(sc21)CCCCC3 | -4.51% (inactive)
OCCCNc1nccc(-c2cc(Nc3cccc(Cl)c3)ncn2)n1 | 26.9% (active)
C=CCSc1nnc(N2C(=O)C(O)=C(C(=O)c3ccco3)C2c2ccc(F)cc2)s1 (centres undefined) | 1.8% (inactive)
COC(C[C@@H](O)[C@H](C)[C@H](O)COCc1ccccc1)OC | 5.98% (inactive)
O=C(CC1NCCNC1=O)Nc1ccc(Oc2ccccc2)cc1 (centres undefined) | 30% (active)
Cc1[nH]c2ccccc2c1C(=O)CSCC(=O)O | -0.861% (inactive)
Cc1cc(Cl)ccc1NC(=S)N1CCC(C(N)=O)(N2CCCCC2)CC1 | -2.11% (inactive)
Cc1nc(-c2ccc(Cl)cc2)sc1C(=O)CBr | 24.4% (active)
Cc1cccc(N2C(=O)N3[C@H](c4ccc(F)cc4)[C@@H]4C(=O)N(C5CCCCC5)C(=O)[C@@H]4[C@]3(Cc3ccccc3)C2=O)c1 | 1.33% (inactive)
O=C(O)CC/C(=C\c1cc2c(cc1Br)OCO2)c1nc2ccccc2s1 | 0.661% (inactive)
O=C(COC(=O)c1ccc(F)cc1)NCCCc1ccccc1 | -9.6% (inactive)
O=C(NCN1CCN(CCO)CC1)c1cnccn1 | -4.08% (inactive)
Cn1c2c(c(=O)n(C)c1=O)C(c1cccc([N+](=O)[O-])c1)Nc1ccccc1O2 (centres undefined) | -1.06% (inactive)
Cn1cc(C(=O)NCc2ccccc2F)cn1 | -3.82% (inactive)
COc1ccc(/C=C(/NC(=O)c2ccccc2)C(=O)Nc2cccc(C(=O)O)c2)cc1 | -3.46% (inactive)
O=C(O)/C=C/c1cn(-c2ccccc2)nc1-c1cccs1 | 20.8% (active)
Cc1csc(NC(=O)NC2(C(F)(F)F)Oc3ccccc3O2)n1 | 1.16% (inactive)
CN1CCN(C(=O)CCc2nc(-c3ccc(Cl)cc3)no2)CC1 | 7.26% (inactive)
Cc1ccc2cc(C)c(N3CCN(c4ccc(F)cc4)CC3)nc2c1 | 10.1% (inactive)
CCC1Sc2ccc(S(=O)(=O)CCC(=O)NCc3cccs3)cc2NC1=O (centres undefined) | 15.6% (inactive)
CCO[C@H]1OC(C(=O)Nc2ccccc2)=C[C@@H](C2CC2)[C@@H]1CCCO | -1.4% (inactive)
O=C(COC(=O)c1ccncc1)c1ccccc1 | 18.7% (active)
Cc1onc(-c2ccccc2)c1C(=O)N1CCN(S(=O)(=O)c2ccccc2C(F)(F)F)CC1 | 10.2% (inactive)

Compound | max response
N#Cc1c(-c2ccc(F)cc2)cc(C2CC2)nc1SCC(=O)c1cccs1 | -0.655% (inactive)
CC(C(=O)c1ccc(-c2ccccc2)cc1)[n+]1cccc(Br)c1 (centres undefined) | -1.92% (inactive)
O=C(Nc1ccc(-c2ccc3nncn3n2)cc1)C1CCCCC1 | 16% (active)
S=C(NCCc1ccccc1)Nc1ccccc1 | 52.7% (active)
O=C1CN(C(=O)c2cc(F)cc(F)c2)c2ccccc2N1 | -6.12% (inactive)
Oc1ccc(C2Nc3cccc4cccc(c34)N2)cc1 | -1.27% (inactive)
CC(C)(C)c1ccc(C(=O)N2CCN(CCNC(=O)C(=O)Nc3ccc(F)cc3)CC2)cc1 | 5.93% (inactive)
C=CCn1c(CNS(=O)(=O)c2ccc(Br)cc2)nnc1SC | -1.32% (inactive)
CSCCNCc1cn(-c2ccc(F)cc2F)nc1-c1ccccc1C | -0.8% (inactive)
COc1ccc(NC(=O)c2sc(N)nc2-c2ccccc2)cc1 | 1.95% (inactive)
COc1ccc(/C=C(\C#N)C(=O)ONC2=NCCCCC2)cc1 | 9.41% (inactive)
Cc1ccccc1-n1nc(C)c2cc(C(=O)NC3CC3)sc21 | 13.7% (inactive)
COc1ccc(OC)c(/C=C/C(=O)OCC(=O)Nc2ccc3c(c2)OCCO3)c1 | 4.24% (inactive)
O=C(NCCCc1ccccc1)c1cc(COc2c(F)cccc2F)on1 | 31.8% (active)
O=C(NCc1ccc2c(c1)OCO2)C(=O)NCC1OCCN1S(=O)(=O)c1ccc(F)cc1 (centres undefined) | 0.524% (inactive)
CCOCCCNc1nc(-c2ccccc2)nc2ccccc12 | 7.13% (inactive)
Cc1ccc(NC(=O)CCC(=O)c2ccc(Br)cc2)cc1 | -1.06% (inactive)
COc1ccc(CN2CCCC(N3CCc4ccccc4C3)C2)c(O)c1 (centres undefined) | -0.856% (inactive)
O=C(Nc1ccccc1)N1CCN(C(=O)Nc2ccccc2)CC1 | -0.439% (inactive)
NC(=O)Cc1ccc2sc(-c3ccccc3)nc2c1 | 75.6% (active)
Fc1ccc(-n2c(Cc3ccccc3)nnc2SCc2nc(-c3ccc(Cl)cc3)no2)cc1 | -3.26% (inactive)
CCOc1cc(C(=S)N2CCOCC2)ccc1OS(=O)(=O)c1ccc(Br)cc1 | -1.79% (inactive)
